The results in this text go back to the supplement of paper PMC6555819.

The test concerns RARb:RXRa (NR concentration 270 nM, RXRa partner concentration 90 nM). Kind of test: PBM binding z-score (relative to random genomic background probes); higher = stronger binding; sequences stand for … in GC…GCGATTGACAGCGTAGAATGAAGG
The procedure, abridged: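 Each nuclear receptor dimer, without ligand, was incubated for 1 h on custom Agilent 4×180K protein-binding microarrays. Binding was detected with antibodies against each partner (one per run), and scanned fluorescence was regression-normalized. The binding z-scores are referenced to random human genomic background probes.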
CCTAGTGGGCCATTCAGAGGTCATTGATCATATG registered a PBM binding z-score of 2.98.

Take TAGCCTAGGTCATGGTCCAGTATACCACGCGAAC: the PBM binding z-score turned out to be 3.78.

In the case of CAAACTAGGTCAAAGGTCTAAGTCGAGCCAACCA, the PBM binding z-score amounted to 3.91.

For the sequence CCTACTGGGCCATCAGGTCATAGATATCAACGTT, the PBM binding z-score amounted to 1.99.

TCTATTAGTTGGTTAGGGCAACCGAAACAGCGGA returned a PBM binding z-score of 0.848.

Consider CGTCCAAGGTTAGCAGGTCAGTGAAAGCGACGTG, for which the PBM binding z-score came to 3.08.

Turning to GGTGCTAGGTCAGGTTGGTCAGCTAACGGGTACG, the PBM binding z-score worked out at 3.56.

The sequence TTACCAAGGTGGGCTGAGGTCGTTGATCCAACTC registered a PBM binding z-score of 0.446.

CAAACTAGGTCAAAGGTCATAGTCGAGCCAACCA showed a PBM binding z-score of 5.59.

In turn, GCTGTTAGTTGAAAGGGCAACCGAATGATTCTCG came in with a PBM binding z-score of 2.08.

In the case of CGAACTAGGTCAGCCAGGACAGTGAATACATTGA, the PBM binding z-score was 3.45.

In turn, CCTACTGGGCCATCAGGTCATGGATATCAACGTT came in with a PBM binding z-score of 2.31.

GGAACGAGGGCATTCGAGTTGATGGCATGGCGAT showed a PBM binding z-score of 1.6.

Regarding TAGCCTTGGTCAGATCGGGCCAGTATACGCTATA, the PBM binding z-score is 0.307.

On to AGAATGAGGTTAAGATCAGGGACACAGAATACAT, for which the PBM binding z-score was determined as 2.23.

For the sequence AGTCAAAGTTCACTAGGTGACGTAAGATTCAGCT, the PBM binding z-score was found to be 4.87.

The sequence GCTGCTAGGTCAACTGATGGTCAGTTAAAGCTCG had a PBM binding z-score of 4.15.

For the sequence GGCACGAGGGCATTCGAGTTGATAGCATGGCGAT, the PBM binding z-score came out at 1.95.

The sequence ACTCGGAGGACAAAGGTCAGAGCAACGCCAGTGA displayed a PBM binding z-score of 4.58.

ACTCGGAGAACAAAGGTCAGAGCTACGCCAGTGA: the PBM binding z-score turned out to be 4.21.

TAGCCTAGGTCATGGGCCCGTATACCACGCGAAC had a PBM binding z-score of 3.81.

In turn, ATATGTAGATTAAGGGTCATTCAGGTTGGTTCGC gave a PBM binding z-score of 2.88.
